Rows were chosen to be rich in hits. Some 12% of all compounds tested hit in one or more screens of this group.
Sm TGR inh: inhibitors of Schistosoma mansoni thioredoxin glutathione reductase; Q962Y6; purified TGR, DTNB reduction, TNB absorbance 405 nm; Potency, µM (highest dose often 114 µM), for the others: top-dose activity change, negative = inhibition, hits mostly inhibitors; actives 3% (n = 360,000); active = well fitted inhibition curve with a large enough effect; inconclusive = small, poorly fitted or top-dose-only effect; inactive = no such curve, though single readings can be large or run the other way; also: potency is read from the fitted curve at half-maximal effect; % is scaled to controls: 0 for no effect and ±100 for the full control effect; nearly all actives have a fitted effect of over 60% in size
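First, TGR (20 nM dispensed) and NADPH were mixed with compound. Second, a 15 min room-temperature incubation followed. Third, further NADPH and then DTNB were added to start the reaction. Finally, TNB absorbance was monitored kinetically.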
CHX counter: affects cycloheximide protein synthesis inhibition readout, counter-screen; cell reporter, cycloheximide protein synthesis inhibition counterscreen; max response, %; actives 12% (n = 300,000); in the data active = max response mostly above about 13%, no sharp cut-off; inactive = mostly below about 14%; also: read at 38.3 µM for the half of the compounds with a filed dose; 0% is about no effect
Shiga toxin inh: blocks Shiga toxin action in Vero cells. Vero cells, Shiga toxin protein synthesis inhibition reporter. inhibition, % at 38.7 µM. actives 9.2% (n = 290,000). AID 2315; in the data active = inhibition mostly above about 28%, no sharp cut-off; inactive = mostly below about 43%; also: 0% is about no effect
FMDV inh: blocks foot and mouth disease virus. FMDV antiviral cell-based qHTS. Potency, µM (series often up to 57.9 µM), for the others: at the top dose activity change, negative = inhibition, actives largely listed as inhibitors. actives 1.2% (n = 410,000). AID 1159524; calls by dose curve; tested in HEK293T cells; also: read-out not given here; potency is read from the fitted curve at half-maximal effect; % is scaled to controls: 0 for no effect and ±100 for the full control effect; nearly all actives have a fitted effect of over 45% in size
Starred values were filed as active, the others as inactive.

Screening Cc1ccc(/C=N/Nc2cn[nH]c(=O)n2)o1 returned Sm TGR inh 50.3%, CHX counter 24.4*, Shiga toxin inh 87.8* and FMDV inh 24.4%.
For Oc1ccc(/C(Cc2ccc3ccccc3n2)=N\Nc2ccccc2)c(O)c1 the results were Sm TGR inh 25.1µM*, CHX counter 34.5*, Shiga toxin inh 69.2* and FMDV inh 13.0%.
Screening COCC(=O)Nc1nc2n(n1)C(c1ccccc1Cl)CC(c1ccc(OC)cc1)N2 (stereo not given) returned Sm TGR inh 39.8µM*, CHX counter -2.8, Shiga toxin inh -13.9 and FMDV inh -15.2%.
`Cc1ccsc1/C=C(\C#N)C(=O)NCc1cccnc1` gave Sm TGR inh -2.0%, CHX counter -1.3, Shiga toxin inh -10.8 and FMDV inh 19.5%.
Screening O=C(NC1CCCCCC1)c1ccc(CS(=O)Cc2cccc(Cl)c2)o1 (stereo not given) returned Sm TGR inh 56.2µM*, CHX counter -2.6, Shiga toxin inh 8.3 and FMDV inh -1.0%.
Screening COc1ccc(/C=N/N=C2/CC(C)(C)Cc3n[nH]c(=O)cc32)cc1 returned Sm TGR inh 12.6µM*, CHX counter 19.4, Shiga toxin inh 36.2* and FMDV inh -9.7%.
Screening COc1cc(Br)ccc1C1C(C(=O)Nc2ccc(C)cc2C)=C(C)Nc2nnnn21 (stereo not given) returned Sm TGR inh 4.2% and FMDV inh -12.5%.
`Cc1ccc(C(=O)Nc2nnc(C)s2)o1` gave Sm TGR inh -2.2%, CHX counter 9.9 and Shiga toxin inh -3.4.
C=CCOc1cccc(C2/C(=C(\O)c3ccc4c(c3)OCCO4)C(=O)C(=O)N2Cc2cccnc2)c1 (stereo not given) was read as Sm TGR inh -35.7%, CHX counter -1.8, Shiga toxin inh 19.4 and FMDV inh -1.1%.
Screening O=C(/C=C/NNC(=O)c1ccccc1O)c1ccccc1 returned Sm TGR inh -13.8%, CHX counter 31.6* and FMDV inh 9.0%.
Screening COc1cc(/C=C2\C(=N)N3N=CSC3=NC2=O)ccc1OS(=O)(=O)c1ccccc1 returned Sm TGR inh -2.7%, CHX counter 15.8*, Shiga toxin inh 18.4 and FMDV inh -6.6%.
For COc1cc2c(cc1OC)C(C(=O)c1ccc(OC)c(OC)c1O)=NCC2 the results were FMDV inh 4.3%.
CCn1c(C)c(C(=O)NCCc2ccccc2)c2cc(OC)ccc21 was read as Sm TGR inh -2.5%, CHX counter 18.5*, Shiga toxin inh 18.5 and FMDV inh 11.7%.
For O=C(Nc1ccccc1F)c1ccccc1C(=O)Nc1ccccc1F the results were FMDV inh -8.3%.
O=C1COc2cc(S(=O)(=O)CCC(=O)N3CCN(c4cccc(Cl)c4)CC3)c(Cl)cc2N1 was read as Sm TGR inh -2.0% and FMDV inh inconclusive.
`COc1ccc(C2CC(c3cccs3)=NN2C(=O)CCl)cc1OC` (stereo not given) gave Sm TGR inh 4.47µM*, CHX counter 29.2*, Shiga toxin inh 41.7* and FMDV inh inconclusive.
For COC(=O)C1=C(C)N(Cc2ccccc2)C(=O)N[C@H]1c1ccco1 the results were FMDV inh -4.3%.
Cc1cc(C)cc(C(=O)NC(=S)Nc2ccc3c(c2)OCCO3)c1 was read as Sm TGR inh -27.9%, CHX counter 31.5*, Shiga toxin inh 73.7* and FMDV inh 28.6%.
O=C(CNS(=O)(=O)c1cccs1)N1CCc2ccccc2C1 was read as Sm TGR inh 0.1%, CHX counter 47.9*, Shiga toxin inh 55.4* and FMDV inh 43.8%.
`CN(C)c1ccc(C(CNC(=O)c2ccccc2)N2CCc3ccccc32)cc1` (stereo not given) gave Sm TGR inh -18.2% and FMDV inh 16.2%.
For O=C(N/N=C/c1ccco1)c1ccc2nc[nH]c2c1 the results were Sm TGR inh inconclusive, CHX counter 0.5, Shiga toxin inh 10.2 and FMDV inh 15.6%.
For Cc1ccccc1C(=O)Nc1nnc(S(=O)(=O)N(C)Cc2ccc(Cl)cc2)s1 the results were Sm TGR inh 1.2% and FMDV inh 26.5%.
O=C(N/N=C\c1cccnc1)c1ccc(Cl)s1 was read as Sm TGR inh -16.8%, CHX counter 10.7, Shiga toxin inh 19.6 and FMDV inh 0.0%.
`COC(=O)[C@@H]1CCCN1Cc1ccc2c(c1)CN(Cc1cccn1-c1ccc(Cl)cn1)CCO2` gave FMDV inh -1.7%.
Screening Cc1ccc2cc(C(c3nnnn3Cc3ccccc3)N3CCN(c4ccccc4)CC3)c(=O)[nH]c2c1 (stereo not given) returned Sm TGR inh 22.4µM*, CHX counter -5.1, Shiga toxin inh -20.6 and FMDV inh -14.0%.
CC(CNC(=O)C1CCN(Cc2cc3ccccc3n2Cc2ccccc2)CC1)c1ccccc1 (stereo not given) was read as Sm TGR inh 10.6% and FMDV inh inconclusive.
Screening CCOC(=O)Nc1nnc(-c2cccc(OC)c2)s1 returned Sm TGR inh inconclusive, CHX counter 14.9*, Shiga toxin inh 23.3 and FMDV inh 40.2%.
`O=C(COc1ccc(Cl)cc1)Nc1ccc2nc(SCC(=O)N3CCCC3)sc2c1` gave Sm TGR inh -11.2% and FMDV inh inconclusive.
For N#Cc1ccccc1OCc1nnc(-c2ccccc2Br)o1 the results were Sm TGR inh -10.1%, CHX counter 47.7*, Shiga toxin inh 102.9* and FMDV inh 31.3%.
For O=C(N/N=C/c1cccs1)c1ccccn1 the results were Sm TGR inh -3.7%, CHX counter 32.7*, Shiga toxin inh 110.7* and FMDV inh 21.3%.
Screening COc1ccc(C)cc1Nc1n[n+](-c2ccccc2)c(-c2ccc(NC(C)=O)cc2)s1 returned Sm TGR inh -25.3%, CHX counter 2.3, Shiga toxin inh 0.4 and FMDV inh -3.2%.
For N#Cc1c(NC(=S)NC(=O)c2ccccc2)sc2c1CCC2 the results were Sm TGR inh 3.98µM*, CHX counter 31.6*, Shiga toxin inh 37.4 and FMDV inh 11.2%.
For CCCCCn1c(=O)[nH]c2cc(C(=O)N3CCN(CC)CC3)ccc2c1=O the results were Sm TGR inh -1.8%, CHX counter -1.5, Shiga toxin inh -13.8 and FMDV inh -18.1%.
Screening Cc1nc2ccc(NC(=O)c3cccs3)cc2s1 returned Sm TGR inh 6.9%, CHX counter 45.2*, Shiga toxin inh 98.1* and FMDV inh 18.6%.
Screening Cc1ccc(-n2nc3c(=O)n(CC(=O)c4ccc(F)cc4)nc(C)c3c2C)cc1 returned Sm TGR inh 14.6%, CHX counter -3.3, Shiga toxin inh -15.5 and FMDV inh 25.1µM*.
Cn1c(=O)n(CCCOc2ccc(Cl)cc2)c2ccccc21 was read as Sm TGR inh -3.4%, CHX counter 19.3*, Shiga toxin inh 4.5 and FMDV inh -26.0%.
`Cc1ccc(-c2ccc(=O)n(CC(=O)Nc3ccc(F)c(Cl)c3)n2)cc1C` gave Sm TGR inh 6.0% and FMDV inh -22.7%.
Screening Cc1ccc(N(Cc2cc3ccc(C)cc3[nH]c2=O)C(=O)c2ccco2)cc1 returned Sm TGR inh 2.24µM*, CHX counter -1.0, Shiga toxin inh -3.4 and FMDV inh 1.4%.
`O=C(N/N=C/c1c(O)ccc2ccccc12)Nc1ccccc1` gave FMDV inh 31.5%.
`COc1cccc(N2C(=O)CC(Sc3nc(C)cc(C)n3)C2=O)c1` (stereo not given) gave Sm TGR inh -19.7%, CHX counter -4.0, Shiga toxin inh 14.0 and FMDV inh -17.9%.
